Our source for the outcome and Potency values is PubChem BioAssay (NCATS).

Test [1] in a line: Cell Viability - LYMP1-002 - Assay at 16 hr (AID 948). In a few lines:
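In this qHTS, lymphoblastoid LYMP1-002 cells (human) receive compounds for 16 hr at 37 C. Viability is taken from CellTiter-Glo ATP luminescence, and AC50 derives from standard Hill fits.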

The nature of test [2]: MultiTox-Fluor Cytotoxicity Assay - LYMP1-002 - Live Cells (AID 955). Also: potency is read from the fitted curve at half-maximal effect. Summed up: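 After 16 h compound exposure at 37 C, live LYMP1-002 lymphoblastoid cells (2500/well) were quantified by cleavage of cell-permeant GF-AFC substrate, read at 405/510 nm after 60 min. Concentration-response fitted with Hill equation for AC50.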
Test [3] in a line: MultiTox-Fluor Cytotoxicity Assay - LYMP1-003 - Dead Cells (AID 961). Also: potency is read from the fitted curve at half-maximal effect; nearly all actives have a fitted effect of over 70% in size. In a few lines:
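Human lymphoblastoid LYMP1-003 cells (2500/well) were treated with compounds for 16 hr at 37 C in complete medium. Dead-cell protease release was read by bis-AAF-R110 fluorescence (Ex/Em 485/520). AC50 came from Hill fits, normalized to DMSO and 15 uM tetraoctylammonium bromide.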

The nature of test [4]: MultiTox-Fluor Cytotoxicity Assay - LYMP1-003 - Live Cells (AID 962). Also: potency is read from the fitted curve at half-maximal effect. In a few lines:
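Live-cell protease activity (GF-AFC substrate, 405/510 nm, 60 min at room temperature) after 16 h, 37 C compound exposure of human lymphoblastoid LYMP1-003 cells; concentration-response fitted to the Hill equation for AC50.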

Test [5] can be described thus: Cell Viability - LYMP1-003 - Assay at 24 hr (AID 963). Summed up: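 Concentration-response qHTS: ATP loss measured by CellTiter-Glo luminescence after 24 h compound exposure at 37 C. Cells were LYMP1-003 human lymphoblastoid, 2500 per well. AC50 derived via standard Hill equation modeling.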
Test [6] can be described thus: Cell Viability - LYMP2-003 (AID 965).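 Also: cells exposed to compounds for 24 h before reading; nearly all actives have a fitted effect of over 50% in size.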 Also: potency is read from the fitted curve at half-maximal effect. In a few lines: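 qHTS, human lymphoblastoid line, 2500 cells/well, complete medium. 24 h drug, 37 C. ATP-based luminescent readout; Hill-fit AC50.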
The nature of test [7]: Cell Viability - LYMP2-011 (AID 969). Also: potency is read from the fitted curve at half-maximal effect; nearly all actives have a fitted effect of over 60% in size. In a few lines: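 Cytotoxicity qHTS with ATP content as read-out: lymphoblastoid cells (2500/well) exposed to compound for 24 h at 37 C, then luciferase luminescence measured. Concentration-response data fitted with the standard Hill equation to give AC50.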
A short description of test [8]: Cell Viability - LYMP2-015 (AID 971). Also: nearly all actives have a fitted effect of over 55% in size. Also: potency is read from the fitted curve at half-maximal effect. In a few lines:
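Cytotoxicity readout: decrease in intracellular ATP (CellTiter-Glo luminescence) in 2500 LYMP2-015 lymphoblastoid cells/well after 24 h compound exposure at 37 C. Concentration-response data fitted with the standard Hill equation to give AC50.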

For test [9], the target named is Pyruvate kinase PKM (Homo sapiens) (UniProt P14618). In words: qHTS Assay for Activators of Human Muscle Pyruvate Kinase (AID 954; active = well fitted curve in the direction sought with a large enough effect, not every such curve was filed as active). In a few lines:
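A coupled luminescent readout tracked ATP made from ADP by purified PKM2. Final conditions included 0.1 nM enzyme, PEP and ADP at 0.5 and 0.1 mM, pH 7.2 imidazole buffer with BSA, and a one-hour room-temperature reaction.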
On the technique in general: Quantitative high-throughput screening tests each substance at several concentrations.

Test [10] addresses Alpha-galactosidase (Coffea arabica) (UniProt Q42656). In words: Counterscreen for Glucocerebrosidase Inhibitors: qHTS Assay for Coffee Bean alpha-Galactosidase at pH 4.5 (AID 957). Also: series mostly up to about 77 µM. Summed up:
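Fluorogenic qHTS at pH 4.5 (citrate buffer with Tween-20): 2 nM enzyme, 80 uM 4-MU-alpha-galactoside substrate, compound titrated 0.7 nM to 77 uM, 20 min room temperature. Glycine/NaOH stop; 4-MU read Ex 365/Em 440; Hill-equation AC50 against no-enzyme and enzyme controls.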
(In general: A counterscreen serves to expose hits that act by an unwanted route or on another target.)

Test [11] is described as follows: MultiTox-Fluor Cytotoxicity Assay - LYMP1-002 - Dead Cells (AID 960). Also: potency is read from the fitted curve at half-maximal effect; nearly all actives have a fitted effect of over 60% in size. In a few lines: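 Dead-cell fluorescence (Ex/Em 485/520) after 16 h compound exposure at 37 C of LYMP1-002 lymphoblastoid cells in complete medium; AC50 by Hill equation, with data scaled between DMSO and 15 uM tetraoctylammonium bromide.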
Test [12] can be described thus: Cell Viability - LYMP1-003 - Assay at 40 hr (AID 964). Also: potency is read from the fitted curve at half-maximal effect; nearly all actives have a fitted effect of over 60% in size. Summed up: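 Viability is taken as cellular ATP, read by CellTiter-Glo luminescence after 40 h of compound exposure at 37 C. Cells: human lymphoblastoid line LYMP1-003 at 2500/well; AC50 values derived by Hill-equation fitting of concentration-response data.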
The nature of test [13]: Cell Viability - LYMP2-005 (AID 967). Also: potency is read from the fitted curve at half-maximal effect. In a few lines: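 Luciferase-based ATP quantitation served as the viability measure in human lymphoblastoid LYMP2-005 cells exposed to test compounds for 24 h at 37 C in complete culture medium. Potency (AC50) was obtained by fitting concentration-response curves with the Hill equation.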
Test [14] can be described thus: Cell Viability - LYMP2-013 (AID 970). Also: potency is read from the fitted curve at half-maximal effect; nearly all actives have a fitted effect of over 55% in size. In a few lines:
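qHTS cytotoxicity: ATP-dependent luminescence (CellTiter-Glo, 30 min room temperature) read after 24 h compound exposure at 37 C of 2500 LYMP2-013 lymphoblastoid cells per well. Concentration-response fitted with Hill equation to give AC50.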

Test [15] in a line: Cell Viability - LYMP2-019 (AID 973). Also: potency is read from the fitted curve at half-maximal effect; nearly all actives have a fitted effect of over 55% in size. Summed up:
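AC50 values come from Hill-equation fits of luminescent intracellular ATP (CellTiter-Glo, 30 min, room temperature) following 24 h compound exposure at 37 C. Cells: LYMP2-019 lymphoblastoid line, 2500 per well, in complete culture medium.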

A short description of test [16]: Cell Viability - LYMP2-004 (AID 966). Also: potency is read from the fitted curve at half-maximal effect; nearly all actives have a fitted effect of over 65% in size. Summed up: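 AC50 values come from Hill modelling of concentration-dependent loss of intracellular ATP, measured by CellTiter-Glo luminescence. Human LYMP2-004 lymphoblastoid cells (2500/well) were exposed to compound for 24 h at 37 C.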
A short description of test [17]: Cell Viability - LYMP2-009 (AID 968). Also: potency is read from the fitted curve at half-maximal effect; nearly all actives have a fitted effect of over 55% in size.
Test [18] is described as follows: Cell Viability - LYMP2-017 (AID 972). In a few lines:
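CellTiter-Glo luminescence (cellular ATP, 30 min RT) measured cytotoxicity after 24 hr compound treatment at 37 C. Cells were a human lymphoblastoid line, LYMP2-017, plated at 2500/well and incubated 5 hr first; concentration-response fitted with Hill equation for AC50.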

Structures are written as SMILES. “And” between values parts separate entries of the source, which are not always exact repeats. Identical values can stand only once. Results filed as inconclusive are left out. A call without a number means that no potency is given here. The source made the active and inactive calls. Unless noted, calls follow the shape of the dose curve; as a rule, active = well fitted curve in the direction sought with a large enough effect; inconclusive = small, poorly fitted or top-dose-only effect, or another doubt; inactive = no such curve, though single readings can be large; an effect the other way counts as inactive or inconclusive.

Sequence of Alpha-galactosidase (Coffea arabica) (Q42656 whole entry, looked up): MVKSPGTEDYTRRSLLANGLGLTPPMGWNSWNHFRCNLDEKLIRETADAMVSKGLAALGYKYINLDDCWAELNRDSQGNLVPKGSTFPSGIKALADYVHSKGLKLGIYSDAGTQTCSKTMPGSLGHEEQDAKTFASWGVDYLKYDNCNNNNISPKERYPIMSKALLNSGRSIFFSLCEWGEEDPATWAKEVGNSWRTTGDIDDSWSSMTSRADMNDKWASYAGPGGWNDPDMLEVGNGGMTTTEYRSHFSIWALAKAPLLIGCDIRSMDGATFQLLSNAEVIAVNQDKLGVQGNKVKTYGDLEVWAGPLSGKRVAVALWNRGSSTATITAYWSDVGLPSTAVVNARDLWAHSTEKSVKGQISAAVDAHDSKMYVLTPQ
Sequence of Pyruvate kinase PKM (Homo sapiens) (P14618 whole entry, looked up): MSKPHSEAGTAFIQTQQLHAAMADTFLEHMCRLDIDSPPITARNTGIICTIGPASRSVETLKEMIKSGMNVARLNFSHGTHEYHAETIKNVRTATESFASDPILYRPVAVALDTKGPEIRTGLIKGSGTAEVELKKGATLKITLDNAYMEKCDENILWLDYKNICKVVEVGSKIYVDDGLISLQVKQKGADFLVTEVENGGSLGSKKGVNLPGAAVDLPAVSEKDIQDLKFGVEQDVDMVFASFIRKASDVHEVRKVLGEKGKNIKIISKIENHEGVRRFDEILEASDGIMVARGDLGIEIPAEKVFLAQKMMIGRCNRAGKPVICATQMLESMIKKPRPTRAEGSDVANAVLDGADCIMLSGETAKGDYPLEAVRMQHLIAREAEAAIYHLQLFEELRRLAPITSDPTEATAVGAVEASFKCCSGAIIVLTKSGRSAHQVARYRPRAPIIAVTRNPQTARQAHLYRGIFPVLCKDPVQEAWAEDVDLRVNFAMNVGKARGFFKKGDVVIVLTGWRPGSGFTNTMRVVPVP

`Clc1ccc(COC(Cn2ccnc2)c2ccc(Cl)cc2Cl)cc1` (stereo unspecified): the compound was called inactive in [1] and in [5]. Moreover, the Potency result in test [2], in test [4], in test [6] and in test [8] was “inactive” each time. Also, the Potency was 63.1 µM (active) in test [3] and 79.4 µM (active) in [7]. For the compound `Cc1cccc(C)c1NC1=NCCCS1`, the outcome in [9] and in test [10] was inactive. For `CCn1cc(C(=O)O)c(=O)c2ccc(C)nc21`, the result in test [9] was inactive. Consider `CC(=O)CCCCn1c(=O)c2c(ncn2C)n(C)c1=O`, for which, in test [10], the compound was classed as inactive. Regarding `NC12CC3CC(CC(C3)C1)C2`, the compound was classed as inactive in test [10].

Take `NNc1nncc2ccccc12`: the result in test [10] was inactive. The same measure, in the same setting: in the case of `Nc1nc(N)c2nc(-c3ccccc3)c(N)nc2n1` it was “inactive”. In the case of `NC(=O)OCC(COC(N)=O)c1ccccc1`, the result in test [10] was inactive. As for `CC(=O)Oc1ccccc1C(=O)Nc1ncc([N+](=O)[O-])s1`, the Potency was 25.1 µM (active) in test [2]; 25.1 µM (active) in [11]; 39.8 µM (active) in test [3]; 39.8 µM (active) in [4]; 12.6 µM (active) in test [12]; 31.6 µM (active) in test [13]. Also, the Potency in [7] was 50.1 µM (active); in test [14] it was 39.8 µM (active); in [15], 31.6 µM (active). `NS(=O)(=O)Cc1noc2ccccc12`: in test [10], the call was inactive. Consider `CC[N+](C)(C)c1cccc(O)c1`, for which the compound was classed as inactive in [10]. For `CN(C)CCC=C1c2ccccc2C=Cc2ccccc21`, in test [10], the result was inactive.

As for `O=c1[nH]cc(F)c(=O)[nH]1`, the call in test [10] was inactive. On to `CCC1(c2ccccc2)C(=O)NCNC1=O`, for which the compound was classed as inactive in [10]. The same measure, in the same setting: with `Nc1nc2c(ncn2COC(CO)CO)c(=O)[nH]1` the entry was “inactive”; with `N[C@@H]1CONC1=O`, “inactive”; with `Cc1nc2n(c(=O)c1CCN1CCC(c3noc4cc(F)ccc34)CC1)CCCC2`, “inactive”. For `CNCCCC1c2ccccc2C=Cc2ccccc21`, the compound was called inactive in [10].

As for `COc1ccc(Cl)cc1C(=O)NCCc1ccc(S(=O)(=O)NC(=O)NC2CCCCC2)cc1`, in test [10], the compound was called inactive. Still for that read-out and setting: in the case of `CC[N+](CC)(CC)CC` it was “inactive”; in that of `O=C(CCCN1CCC(O)(c2ccc(Cl)cc2)CC1)c1ccc(F)cc1`, “inactive”; in that of `OCCN1CCN(CCCN2c3ccccc3Sc3ccc(Cl)cc32)CC1`, “inactive”. Still for that read-out and setting: in the case of `CNCCCN1c2ccccc2CCc2ccccc21` it was “inactive”; in that of `CCN(CC)CCOC(=O)C1(C2CCCCC2)CCCCC1`, “inactive”. Still for that read-out and setting: with `CN(C)CC/C=C1\c2ccccc2COc2ccccc21` the entry was “inactive”. `CCN(CC)C(=S)SSC(=S)N(CC)CC`: the outcome in test [10] was inactive. On to `Fc1ccc([C@@H]2CCNC[C@H]2COc2ccc3c(c2)OCO3)cc1`, for which the compound was classed as inactive in test [10]. In the case of `CN[C@H]1CC[C@@H](c2ccc(Cl)c(Cl)c2)c2ccccc21`, the compound was classed as inactive in test [10].

`CN1CCN(CCCN2c3ccccc3Sc3ccc(Cl)cc32)CC1`: the compound was classed as inactive in [10]. On to `O=c1n(CCCN2CCN(c3cccc(Cl)c3)CC2)nc2ccccn12`, for which the outcome in [10] was inactive. Same read-out and setting: in the case of `Cc1cn([C@H]2C=C[C@@H](CO)O2)c(=O)[nH]c1=O` it was “inactive”.

For `Oc1cccc2cccnc12`, the Potency entry in [2] was “inactive”. Moreover, the Potency in test [11] is 15.8 µM (active); in test [12], 31.6 µM (active) and 39.8 µM (active); in test [6], 12.6 µM (active); in [16], 15.8 µM (active) and 12.6 µM (active); in test [17], 10 µM (active); in [14] it was 15.8 µM (active). For the same compound, the Potency was 12.6 µM (active) in test [8]; 12.6 µM (active) and 10 µM (active) in test [18]; 10 µM (active) in [15].

`CC(C)[N+](C)(CCOC(=O)C1c2ccccc2Oc2ccccc21)C(C)C`: the compound was classed as inactive in [10]. Take `Cc1cnc(C(=O)NCCc2ccc(S(=O)(=O)NC(=O)NC3CCCCC3)cc2)cn1`: the result in [10] was inactive. Take `Nc1ncn([C@@H]2O[C@H](CO)[C@@H](O)[C@H]2O)c(=O)n1`: the compound was called inactive in test [10]. Consider `CC(COc1ccccc1)N(CCCl)Cc1ccccc1` (stereo unspecified), for which the Potency in test [17] is 39.8 µM (active); in [7], 50.1 µM (active); in test [14] it was 39.8 µM (active); in test [8] it was 39.8 µM (active); in test [18] it was 39.8 µM (active).

`CN(C)CCC=C1c2ccccc2CCc2ccccc21`: the Potency in test [8] is 31.6 µM (active).
